What all share (parameters): scale not given: direction of the effect not stated beside the values
For assay [1], the target named is Protein translocase subunit SecA (Escherichia coli (strain K12)) (UniProt P10408). The assay can be described thus: Assay to Identify E. coli SecA ATPase Inhibitors. The note with it: 30 µM. It counts as functional.
Assay [2] concerns the target T1, Ubiquitin-activating enzyme e1, putative (Leishmania donovani (strain BPK282A1)) (UniProt E9BSI1).
T1 sequence (whole entry): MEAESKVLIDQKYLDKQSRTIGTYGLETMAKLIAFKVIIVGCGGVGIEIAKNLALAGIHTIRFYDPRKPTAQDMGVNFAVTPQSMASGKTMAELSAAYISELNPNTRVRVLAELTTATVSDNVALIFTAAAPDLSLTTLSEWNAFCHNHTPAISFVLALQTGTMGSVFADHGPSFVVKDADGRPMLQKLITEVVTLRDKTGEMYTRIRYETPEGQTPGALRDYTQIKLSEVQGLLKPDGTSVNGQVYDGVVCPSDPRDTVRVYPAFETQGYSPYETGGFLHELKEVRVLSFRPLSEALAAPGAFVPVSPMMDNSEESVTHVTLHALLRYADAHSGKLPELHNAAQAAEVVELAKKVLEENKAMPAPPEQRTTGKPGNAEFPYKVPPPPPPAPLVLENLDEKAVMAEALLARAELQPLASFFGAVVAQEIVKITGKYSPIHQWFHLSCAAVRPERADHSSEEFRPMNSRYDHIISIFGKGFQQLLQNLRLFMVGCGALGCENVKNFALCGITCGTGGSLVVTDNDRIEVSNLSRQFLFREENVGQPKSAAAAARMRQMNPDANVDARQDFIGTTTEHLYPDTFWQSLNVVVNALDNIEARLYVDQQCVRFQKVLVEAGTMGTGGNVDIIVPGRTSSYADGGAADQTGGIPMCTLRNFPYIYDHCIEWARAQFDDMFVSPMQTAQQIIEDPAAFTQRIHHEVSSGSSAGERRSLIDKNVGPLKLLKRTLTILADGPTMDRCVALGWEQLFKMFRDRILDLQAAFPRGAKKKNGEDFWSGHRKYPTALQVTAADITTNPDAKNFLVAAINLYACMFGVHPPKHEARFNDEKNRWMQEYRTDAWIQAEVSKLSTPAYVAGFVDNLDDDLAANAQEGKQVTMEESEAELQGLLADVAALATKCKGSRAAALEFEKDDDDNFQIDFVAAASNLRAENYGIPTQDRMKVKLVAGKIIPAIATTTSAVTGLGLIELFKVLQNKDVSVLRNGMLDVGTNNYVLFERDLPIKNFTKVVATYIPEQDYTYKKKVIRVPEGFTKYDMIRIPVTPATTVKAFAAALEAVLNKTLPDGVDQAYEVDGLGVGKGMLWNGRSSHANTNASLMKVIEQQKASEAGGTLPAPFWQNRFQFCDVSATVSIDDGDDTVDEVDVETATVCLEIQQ
The assay can be described thus: Leishmania donovani Ubiquitin Activating Enzyme (LdE1). Conditions: 30 µM. It counts as functional.

The target of assay [3] is AMP-activated protein kinase, AMPK (Homo sapiens) (UniProt P54646+O43741+P54619+Q9UGJ0+Q9Y478+Q13131+Q9UGI9). The assay can be described thus: AMP-dependent Kinase enzyme assay. An in vitro enzyme assay that detects ADP turnover that is directly proportional to AMPK activity. This uses naive AMPK that is activated during the assay with MK-8722. It counts as functional. Conditions: 30 µM.

Assay [4] concerns the target Sialic acid-binding Ig-like lectin 9 (Homo sapiens) (UniProt Q9Y336). Briefly: Hs-Siglec9 ALPHAscreen SOP 20170721. The note with it: 10 µM. Background: Alpha assays give light when donor and acceptor beads are brought close together.
The next assay has as its system Trypanosoma cruzi. The assay can be described thus: Trypanosoma cruzi phosphomannomutase and mannose-1-phosphate guanylyltransferase assay. It counts as functional. The note with it: 10 µM.
Assay [5] addresses T2, Arginase-2, mitochondrial (Homo sapiens) (UniProt P78540).
T2 sequence (whole entry): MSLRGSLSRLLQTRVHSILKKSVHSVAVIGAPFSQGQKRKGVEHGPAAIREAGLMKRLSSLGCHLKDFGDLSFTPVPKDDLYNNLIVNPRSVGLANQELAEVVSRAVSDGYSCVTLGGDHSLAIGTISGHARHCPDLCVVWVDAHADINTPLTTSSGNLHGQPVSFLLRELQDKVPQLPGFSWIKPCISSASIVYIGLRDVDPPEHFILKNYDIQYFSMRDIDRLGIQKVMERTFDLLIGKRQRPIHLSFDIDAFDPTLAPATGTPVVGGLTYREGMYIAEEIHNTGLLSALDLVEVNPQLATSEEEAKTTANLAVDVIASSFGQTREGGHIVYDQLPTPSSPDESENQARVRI
The assay can be described thus: in vitro enzyme assay to detect the production of urea directly proportional to the activity of Arginase II. Note: in the data most compounds retested in dose-response had high values. The assay is classed as functional. Conditions: 33.3 µM.

The target of assay [6] is T3, Proteasome subunit beta (Trypanosoma cruzi) (UniProt O96673).
T3 sequence (whole entry): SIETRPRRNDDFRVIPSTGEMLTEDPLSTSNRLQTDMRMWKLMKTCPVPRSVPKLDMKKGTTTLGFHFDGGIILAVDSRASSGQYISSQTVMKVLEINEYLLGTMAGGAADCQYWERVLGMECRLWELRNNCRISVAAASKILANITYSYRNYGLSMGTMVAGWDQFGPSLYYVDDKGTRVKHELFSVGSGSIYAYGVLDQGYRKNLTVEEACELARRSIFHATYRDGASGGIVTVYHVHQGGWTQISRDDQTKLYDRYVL
The assay can be described thus: Trypanosoma cruzi proteasome chymotrypsin-like activity (TcProtChymo) assay. Note: in the data most compounds retested in dose-response had high values. The assay is classed as functional. The note with it: 9.37 µM.

The species entered for another assay is Homo sapiens. Briefly: To identify inhibition of the IFN signalling (Jak-Stat) pathway via expression of an eGFP reporter gene under the control of an IFN-stimulated response element (ISRE) containing MxA promoter. The note with it: 30 µM. It counts as functional. (Reporter assays use an easily measured gene product as a stand-in for the process of interest.)

The target in assay [7] is T4, Tyrosyl-tRNA synthetase, putative (Trypanosoma cruzi (strain CL Brener)) (UniProt Q4DSP6).
T4 sequence (whole entry): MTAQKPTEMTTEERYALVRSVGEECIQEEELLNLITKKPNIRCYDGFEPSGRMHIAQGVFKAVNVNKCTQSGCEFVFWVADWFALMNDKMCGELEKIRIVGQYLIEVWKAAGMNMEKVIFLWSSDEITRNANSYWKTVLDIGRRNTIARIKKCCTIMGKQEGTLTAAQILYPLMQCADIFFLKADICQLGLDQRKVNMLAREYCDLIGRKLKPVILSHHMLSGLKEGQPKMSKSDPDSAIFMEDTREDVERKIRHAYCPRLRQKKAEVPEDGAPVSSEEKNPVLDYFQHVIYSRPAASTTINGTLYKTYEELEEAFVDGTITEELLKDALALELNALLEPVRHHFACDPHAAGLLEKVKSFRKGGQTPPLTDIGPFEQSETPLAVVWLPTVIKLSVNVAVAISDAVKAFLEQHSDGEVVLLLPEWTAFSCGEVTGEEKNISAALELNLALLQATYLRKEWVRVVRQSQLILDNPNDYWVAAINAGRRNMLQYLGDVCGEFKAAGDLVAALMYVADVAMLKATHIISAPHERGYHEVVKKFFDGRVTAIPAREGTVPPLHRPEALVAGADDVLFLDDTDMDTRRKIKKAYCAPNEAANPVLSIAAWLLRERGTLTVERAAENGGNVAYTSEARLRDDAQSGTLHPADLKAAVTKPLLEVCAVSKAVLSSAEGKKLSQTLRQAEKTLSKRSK
The assay can be described thus: Trypanosoma cruzi tyrosyl tRNA synthetase (TcYRS) _High Tyrosine SOP. Note: in the data most compounds retested in dose-response had high values. It counts as functional. The note with it: 30 µM.

In assay [8] the target is T4, Tyrosyl-tRNA synthetase, putative (Trypanosoma cruzi (strain CL Brener)). The assay can be described thus: Trypanosoma cruzi tyrosyl tRNA synthetase (TcYRS) SOP. The assay is classed as functional. Conditions: 30 µM.
In assay [9] the target is Chromo domain-containing protein 1 (Saccharomyces cerevisiae (strain ATCC 204508 / S288c) (Baker's yeast)) (UniProt P32657). The assay can be described thus: ScCHD-1 Enzyme Inhibition Assay. Note: in the data most compounds retested in dose-response had high values. It counts as functional. Conditions: 30 µM.
Sequence of Chromo domain-containing protein 1 (Saccharomyces cerevisiae (strain ATCC 204508 / S288c) (Baker's yeast)) (P32657 whole entry, the tested form may be a part): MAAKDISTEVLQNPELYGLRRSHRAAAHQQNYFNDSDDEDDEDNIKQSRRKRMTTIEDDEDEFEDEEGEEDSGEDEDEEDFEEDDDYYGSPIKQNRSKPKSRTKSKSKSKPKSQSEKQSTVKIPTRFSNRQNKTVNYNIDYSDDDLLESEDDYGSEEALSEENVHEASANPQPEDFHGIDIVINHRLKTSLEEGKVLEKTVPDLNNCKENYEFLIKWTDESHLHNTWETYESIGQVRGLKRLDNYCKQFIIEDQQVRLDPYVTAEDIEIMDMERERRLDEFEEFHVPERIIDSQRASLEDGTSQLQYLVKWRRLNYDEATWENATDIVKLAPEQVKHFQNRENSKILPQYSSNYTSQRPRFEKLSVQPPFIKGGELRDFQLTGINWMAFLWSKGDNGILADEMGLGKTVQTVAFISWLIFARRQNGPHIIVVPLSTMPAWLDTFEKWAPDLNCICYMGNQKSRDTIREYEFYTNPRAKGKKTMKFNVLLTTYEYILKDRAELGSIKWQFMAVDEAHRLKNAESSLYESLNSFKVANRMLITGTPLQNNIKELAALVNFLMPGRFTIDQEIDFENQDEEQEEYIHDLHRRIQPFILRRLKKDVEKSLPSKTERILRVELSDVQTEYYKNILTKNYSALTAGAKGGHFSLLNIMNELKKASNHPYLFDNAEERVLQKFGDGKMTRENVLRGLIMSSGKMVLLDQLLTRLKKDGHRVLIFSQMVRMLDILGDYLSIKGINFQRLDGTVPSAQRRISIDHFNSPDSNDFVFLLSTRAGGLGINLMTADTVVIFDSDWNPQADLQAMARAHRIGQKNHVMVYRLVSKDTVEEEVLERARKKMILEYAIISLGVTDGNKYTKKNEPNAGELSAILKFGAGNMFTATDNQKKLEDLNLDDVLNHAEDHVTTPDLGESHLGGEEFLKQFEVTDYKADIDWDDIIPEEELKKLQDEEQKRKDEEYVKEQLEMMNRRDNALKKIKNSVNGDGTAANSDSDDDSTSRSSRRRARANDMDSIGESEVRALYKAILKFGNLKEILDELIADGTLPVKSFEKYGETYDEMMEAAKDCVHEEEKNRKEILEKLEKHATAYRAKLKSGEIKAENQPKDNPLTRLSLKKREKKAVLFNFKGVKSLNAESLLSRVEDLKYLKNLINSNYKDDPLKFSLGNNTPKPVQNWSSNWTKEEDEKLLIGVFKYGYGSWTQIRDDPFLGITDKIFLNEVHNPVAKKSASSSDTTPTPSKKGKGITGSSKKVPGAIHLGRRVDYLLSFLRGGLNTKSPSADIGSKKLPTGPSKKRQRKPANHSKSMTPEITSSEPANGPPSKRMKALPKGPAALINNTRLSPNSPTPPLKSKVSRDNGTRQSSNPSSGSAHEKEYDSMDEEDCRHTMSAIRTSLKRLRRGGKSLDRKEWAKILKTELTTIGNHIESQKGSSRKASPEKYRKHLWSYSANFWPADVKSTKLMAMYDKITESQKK

SMILES strings stand for the structures. For some of these results: Potency and affinity values are given separately.

Sequence of Protein translocase subunit SecA (Escherichia coli (strain K12)) (P10408 whole entry): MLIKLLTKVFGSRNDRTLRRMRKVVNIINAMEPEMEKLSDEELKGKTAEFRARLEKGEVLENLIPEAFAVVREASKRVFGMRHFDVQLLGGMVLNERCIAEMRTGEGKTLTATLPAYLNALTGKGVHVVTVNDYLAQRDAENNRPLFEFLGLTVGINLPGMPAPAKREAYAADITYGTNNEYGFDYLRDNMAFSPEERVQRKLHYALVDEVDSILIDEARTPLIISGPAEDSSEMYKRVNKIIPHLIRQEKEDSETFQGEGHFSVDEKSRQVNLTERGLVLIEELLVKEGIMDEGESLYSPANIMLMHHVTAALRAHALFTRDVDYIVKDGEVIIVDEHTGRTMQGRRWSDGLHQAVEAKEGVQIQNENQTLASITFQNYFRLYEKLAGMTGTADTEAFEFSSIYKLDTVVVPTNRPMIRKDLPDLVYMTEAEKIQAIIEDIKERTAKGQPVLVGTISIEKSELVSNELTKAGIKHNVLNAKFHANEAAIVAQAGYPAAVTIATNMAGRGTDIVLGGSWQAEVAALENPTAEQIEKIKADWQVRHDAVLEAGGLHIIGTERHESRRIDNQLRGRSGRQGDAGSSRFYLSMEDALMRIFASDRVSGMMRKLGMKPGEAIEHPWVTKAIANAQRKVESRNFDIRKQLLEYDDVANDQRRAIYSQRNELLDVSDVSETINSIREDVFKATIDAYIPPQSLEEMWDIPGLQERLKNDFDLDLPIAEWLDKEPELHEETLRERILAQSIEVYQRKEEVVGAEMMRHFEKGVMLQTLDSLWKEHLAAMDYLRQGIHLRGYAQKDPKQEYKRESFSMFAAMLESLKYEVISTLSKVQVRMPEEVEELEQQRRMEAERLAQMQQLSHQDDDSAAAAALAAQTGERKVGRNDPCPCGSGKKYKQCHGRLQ
Sequence of Sialic acid-binding Ig-like lectin 9 (Homo sapiens) (Q9Y336 whole entry): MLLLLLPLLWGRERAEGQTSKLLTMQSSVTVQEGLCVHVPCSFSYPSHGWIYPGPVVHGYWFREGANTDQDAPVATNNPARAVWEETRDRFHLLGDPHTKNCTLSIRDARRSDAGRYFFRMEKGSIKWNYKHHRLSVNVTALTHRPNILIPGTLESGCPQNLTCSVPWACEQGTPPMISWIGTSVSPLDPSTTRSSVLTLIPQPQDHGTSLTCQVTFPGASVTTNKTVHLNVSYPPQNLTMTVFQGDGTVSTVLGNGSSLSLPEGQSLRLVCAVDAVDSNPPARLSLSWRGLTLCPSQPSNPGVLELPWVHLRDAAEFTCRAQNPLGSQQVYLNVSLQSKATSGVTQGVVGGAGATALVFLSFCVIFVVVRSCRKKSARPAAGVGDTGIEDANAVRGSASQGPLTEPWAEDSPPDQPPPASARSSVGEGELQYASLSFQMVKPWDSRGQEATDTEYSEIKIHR

As to `N#Cc1ccc(OCCN2CCc3c(ncn3C3CC3)C2)cc1`, the Percent Effect in assay [1] was -3.1%; in [2], 23.4%; in assay [3], -12.7%; in assay [4], -6.96%; with Trypanosoma cruzi it was -1.31%; in assay [5], 0%. Also, the Percent Effect is 7.26% in assay [6]; -0.819% in the assay filed under Homo sapiens; 13.6% in assay [7]; 9.76% in [8]; -10.1% in [9].
`CN(C)C(=O)N1CCN(Cc2noc(Cc3ccccc3)n2)CC1`: the Percent Effect in [1] was -2.44%; in assay [2], 0%; in [3], -1.46%; in assay [4] it was 6.32%; in the assay on Trypanosoma cruzi, -0.661%; in assay [5], -2.28%. The Percent Effect was -0.409% in [6]; -0.594% in the assay filed under Homo sapiens; 2.46% in [7]; -3.8% in assay [8]; -2.99% in assay [9].
`CCCNCc1cn(C)nc1-c1cccnc1`: the Percent Effect was -2.45% in assay [1]; -2.7% in assay [2]; 1.1% in [3]; -2.38% in [4]; -6.55% with Trypanosoma cruzi; 1.74% in assay [5]. For the same compound, the Percent Effect in [6] is 11.8%; in the assay filed under Homo sapiens, -8%; in assay [7], 0%; in assay [8], 1.24%; in assay [9], 1.57%.
Turning to `COc1cccc2c1OCC(CNC(=O)CNC(N)=O)C2` (stereo unspecified), the Percent Effect in assay [1] was -5.81%; in [2], 10.8%; in [3], -3.03%; in assay [4], 22.4%; in the assay on Trypanosoma cruzi, 7.33%; in assay [5], 1.24%. In addition, the Percent Effect in assay [6] is 4.72%; in the assay filed under Homo sapiens, -5.45%; in [7], 5.38%; in [8], 13.6%; in assay [9], -9.37%.
Consider `CC(C)N1CCn2c(nc3cc(C(N)=O)ccc32)C1`, for which the Percent Effect in assay [1] was -8.72%; in [2] it was 12%; in [3], -4.63%; in assay [4], 7.53%; in the assay with Trypanosoma cruzi, 0.393%; in assay [5] it was -8.63%. The Percent Effect in [6] was 8.87%; in the assay listed under Homo sapiens, 2.55%; in [7] it was 2.12%; in assay [8], 12.8%; in assay [9], -11.8%.
As for `COCCNC(=O)Nc1ccc(-n2cncn2)c(F)c1`, the Percent Effect in [1] was -6.54%; in [2], 0%; in [3], -12.8%; in [4], 0.712%; in the assay on Trypanosoma cruzi, -4.7%; in assay [5] it was 0%. Besides, the Percent Effect in [6] is 4.51%; in the assay filed under Homo sapiens it was 28.2%; in assay [7], 2.45%; in assay [8], 0%; in assay [9] it was -7.16%.
On to `CSc1ccc(-c2nc(CN3CCC(NC(C)=O)C3)c(C)o2)cc1` (stereo unspecified), for which the Percent Effect in [1] was -6.31%; in assay [2] it was -5.41%; in assay [3] it was 0.887%; in assay [4], -0.709%; in the assay with Trypanosoma cruzi, -4.25%; in [5], -3.33%. Further, the Percent Effect in assay [6] is 2.93%; in the assay listed under Homo sapiens, 18.4%; in [7] it was 4.76%; in assay [8] it was 7.32%; in assay [9], -1.88%.
In the case of `Cc1ccc(-c2noc(CN3CCOC(CN(C)C)C3)n2)cc1F` (stereo unspecified), the Percent Effect in assay [1] was -2.58%; in [2], -8.11%; in assay [3], -2.88%; in assay [4], 2.97%; with Trypanosoma cruzi it was -3.99%; in [5] it was -4.25%. Moreover, the Percent Effect was -0.539% in assay [6]; 20.6% in the assay filed under Homo sapiens; 1.98% in assay [7]; -1.22% in [8]; 2.19% in assay [9].
As to `c1ccc(CN2CCc3ncnc(-c4ccsc4)c3CC2)nc1`, the Percent Effect in assay [1] was -4.91%; in assay [2] it was 0%; in [3] it was 2.79%; in assay [4] it was 8.34%; in the assay with Trypanosoma cruzi it was -2.83%; in assay [5], 5.41%. The Percent Effect in assay [6] was 22.7%; in the assay filed under Homo sapiens, -21%; in [7], 2.16%; in assay [8], 7.69%; in [9], 3.65%.
Consider `COCC1CC2(CCN(Cc3cnn(C)c3)CC2)CN1c1ncccn1` (stereo unspecified), for which the Percent Effect in assay [1] was -2.97%; in [2] it was 13%; in [3], 0.218%; in assay [4], 12.7%; in the assay with Trypanosoma cruzi, 7.38%; in assay [5], -5.52%. Also, the Percent Effect is 11.7% in assay [6]; -19% in the assay filed under Homo sapiens; 7.53% in assay [7]; 18.5% in assay [8]; -2.6% in assay [9].
For the compound `Cc1cccc(CS(=O)(=O)NCC(O)Cc2ccccc2)c1` (stereo unspecified), the Percent Effect in assay [1] is -3.31%; in [2], 5.48%; in assay [3], -2.41%; in [4], 8.56%; in the assay on Trypanosoma cruzi, 3.33%; in assay [5] it was 10.4%. Besides, the Percent Effect in [6] was 11.2%; in the assay filed under Homo sapiens, 7.9%; in [7] it was 5.38%; in assay [8], 12.5%; in assay [9] it was -5.28%.

For the origin of these results see ChEMBL document CHEMBL3988442, “University of Dundee, Small-Polar-MMV Screening Library” (2021).
